Screens (PubChem BioAssay)
FEN1 inh: human FEN1 inhibition; P39748; Recombinant FEN1 flap cleavage, fluorescence, 15 min; Potency, µM (top dose mostly 114 µM), usual class: inhibitors; hit rate 0.35% among 390,000; also: nearly all actives have a fitted effect of over 65% in size
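Enzyme 10 nM, 15 min RT preincubation with compound; start with substrate 50 nM final; reads at 0 and 15 min; qHTS titration, four-parameter Hill fit.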
TCR activator: activators of T cell receptors | primary human leukocytes, anti-CD3, IL-2 HTRF, 48 h | Potency, µM (top dose mostly 9.22 µM), usual class: activators | 330,000 tested, under 10 active | AID 504894
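TCR engagement came from a-CD3 beads alone, with compounds added to primary human leukocytes for 48 hr. Secreted IL-2 bridged europium cryptate- and d2-labelled anti-IL-2 antibodies, giving FRET emission at 665nm after 320nm excitation.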
WRN inhibitor: blocks human WRN helicase; Q14191; WRN helicase unwinding, fluorescent forked duplex, kinetic; Potency, µM (top dose mostly 114 µM), hits mostly inhibitors; hit rate 0.46% among 360,000; AID 651768; also: nearly all actives have a fitted effect of over 55% in size
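Fluorescence dequenching readout, ex 525 nm/em 598 nm, kinetic mode: forked duplex DNA (100 nM final) with adjacent fluorophore and quencher unwound by WRN (20 nM final) with 2 mM ATP. Compound preincubation 15 min, room temperature.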
VDR inh: blocks the human vitamin D receptor. VDR-SRC2-3 peptide fluorescence polarization, 2 h. Potency, µM, hits mostly inhibitors. hit rate 0.93% among 400,000
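VDR–SRC2-3 interaction, FP format. Cmpds 23 nl via pintool, brief spin, 2 h ambient incubation.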
PI5P4K alpha inh: blocks human PI5P4K alpha kinase activity. hit rate 1.2% among 330,000. AID 652105. PI5P4Kalpha enzyme, ADP-Glo luminescence, 60 min; active compounds read low. P48426. max response, %; active = max response of -50% or lower; inconclusive = between -30% and -50%; inactive = -30% or higher; also: value at the top dose of about 77 µM
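Reactions run in 0.038 M HEPES pH 7.4, 0.28 mM EGTA, 0.1% CHAPS and 5% DMSO, with PI5P4Kalpha, substrate, compound and 5 microM ATP final, one hour at room temperature. Readout is ADP-Glo luminescence.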
PLK1 PBD inh: blocks phosphopeptide binding to human PLK1 polo-box domain; Plk1 PBD binding of FITC phosphopeptide, fluorescence polarization; Potency, µM, hits mostly inhibitors; hit rate 2.8% among 360,000; also: series mostly up to about 57 µM; nearly all actives have a fitted effect of over 65% in size
Target sequence (P53350 whole entry, looked up, the tested form may be a part): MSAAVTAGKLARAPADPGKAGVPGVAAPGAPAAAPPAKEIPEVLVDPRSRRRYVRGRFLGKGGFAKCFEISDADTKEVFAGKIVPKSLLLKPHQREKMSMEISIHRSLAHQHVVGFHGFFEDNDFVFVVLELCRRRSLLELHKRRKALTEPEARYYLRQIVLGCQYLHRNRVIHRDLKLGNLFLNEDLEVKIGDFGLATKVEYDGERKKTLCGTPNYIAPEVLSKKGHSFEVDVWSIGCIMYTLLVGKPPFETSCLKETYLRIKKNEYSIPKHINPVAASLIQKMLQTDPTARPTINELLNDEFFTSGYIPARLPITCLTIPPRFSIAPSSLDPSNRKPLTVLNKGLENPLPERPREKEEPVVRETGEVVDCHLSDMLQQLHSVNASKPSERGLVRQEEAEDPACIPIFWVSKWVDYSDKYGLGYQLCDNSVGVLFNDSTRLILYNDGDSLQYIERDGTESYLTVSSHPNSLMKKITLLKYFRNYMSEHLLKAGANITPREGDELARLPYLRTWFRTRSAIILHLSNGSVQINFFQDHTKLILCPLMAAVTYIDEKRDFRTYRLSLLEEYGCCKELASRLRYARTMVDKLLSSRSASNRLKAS
ADP-Glo interf: counter-screen for PI5P4K inhibitors: ADP-Glo detection interference, no enzyme; shares compounds with PI5P4K alpha inh; ADP-Glo detection counter-screen, luciferase luminescence, no enzyme; 1,100 tested, under 10 active; Potency, µM (titrated, usually from 76.9 µM), most hits filed as inhibitors
Numbers stand for hits; [ ] = remark or other dose. A selection: hits, their analogues and other compounds. The true share with any hit is near 3.7%. Unless noted, calls follow the shape of the dose curve; as a rule, active = well fitted curve in the direction sought with a large enough effect; inconclusive = small, poorly fitted or top-dose-only effect, or another doubt; inactive = no such curve, though single readings can be large; an effect the other way counts as inactive or inconclusive.

For COc1cc(-c2nn3c(-c4cc(-c5ccccc5)n[nH]4)nnc3s2)cc(OC)c1OC the results were FEN1 inh inactive and VDR inh inactive.
`O=C(NCc1ccco1)c1ccc(S(=O)(=O)N2CCOCC2)cc1` gave FEN1 inh inactive, TCR activator inactive, WRN inhibitor inactive, VDR inh inactive, PI5P4K alpha inh -53, PLK1 PBD inh inconclusive and ADP-Glo interf inactive.
For Cc1cc(-c2csc(N)n2)c(C)n1C the results were FEN1 inh inconclusive, TCR activator inactive, WRN inhibitor inconclusive, VDR inh inactive, PI5P4K alpha inh -60, PLK1 PBD inh inactive and ADP-Glo interf inactive.
O=C(Nc1ccc(N2CCOCC2)c(S(=O)(=O)Nc2ccc(Cl)cc2)c1)c1ccc(=O)[nH]n1 was read as FEN1 inh inactive, TCR activator inactive, WRN inhibitor inactive[11.6 µM], VDR inh inactive, PI5P4K alpha inh -62, PLK1 PBD inh inactive and ADP-Glo interf inactive.
Screening Cc1ccccc1CNC(=O)c1ccc(NC(=O)c2nsc3ccccc23)cc1 returned FEN1 inh inactive and VDR inh inactive.
For CCCCCN(CCCCC)C(=O)[C@H](CCC(=O)O)NC(=O)[C@H](Cc1ccc(OP(=O)(O)O)cc1)NC(C)=O the results were VDR inh inactive.
Cc1cccc(C(=O)Nc2ccc(OCc3cc(=O)n4ccc(C)cc4n3)cc2)c1 was read as FEN1 inh inactive and VDR inh inactive.
CCC(C(=O)Nc1cc(-c2cn3cccnc3n2)ccc1C)c1ccccc1 (stereo unspecified) was read as FEN1 inh inactive and VDR inh inactive.
For O=S(=O)(Nc1ccc(Cl)cc1)c1ccc(N2CCOCC2)c(NC(=S)NCCN2CCOCC2)c1 the results were FEN1 inh inactive, TCR activator inactive, WRN inhibitor inconclusive, VDR inh inconclusive, PI5P4K alpha inh -83, PLK1 PBD inh 1.7µM and ADP-Glo interf inactive.
Screening COc1ccc(-n2nc(C(=O)N3CCN(c4ccccc4OC)CC3)c3c4ccccc4n(C)c3c2=O)cc1Cl returned FEN1 inh inactive and VDR inh inactive.
For O=C(NCCN1CCN(c2ccccc2)CC1)C1CCCN(S(=O)(=O)c2cnc[nH]2)C1 (stereo unspecified) the results were FEN1 inh inactive, TCR activator inactive, WRN inhibitor inactive, VDR inh inactive, PI5P4K alpha inh -61, PLK1 PBD inh inactive and ADP-Glo interf inactive.
Screening O=C(COC(=O)c1ccc2c(c1Cl)C(=O)c1ccccc1C2=O)NC1CC1 returned FEN1 inh inactive, TCR activator inactive, WRN inhibitor inactive, VDR inh inactive, PI5P4K alpha inh inactive and PLK1 PBD inh inactive.
Screening NC(=S)NN=Cc1nccc2ccccc12 returned FEN1 inh inactive, TCR activator inactive, WRN inhibitor inactive, VDR inh inconclusive, PI5P4K alpha inh inactive and PLK1 PBD inh inactive.
`O=C(Nc1cccc(Cl)c1)Nc1nnc(-c2ccncc2)s1` gave FEN1 inh inactive, TCR activator inactive, WRN inhibitor inactive, VDR inh inactive, PI5P4K alpha inh -60, PLK1 PBD inh inactive and ADP-Glo interf inactive.
For CC(C)c1nnc(NC(=O)COc2ccc3c(c2)OCO3)s1 the results were FEN1 inh inactive, TCR activator inactive, WRN inhibitor inactive, VDR inh inactive, PI5P4K alpha inh inactive and PLK1 PBD inh inactive.
`COc1ccc2cc(-c3nc4ccc(C(=O)O)cc4[nH]3)c(=O)oc2c1` gave FEN1 inh inactive and VDR inh inactive.
For Cc1ccn2c(=O)cc(CSc3nnc(NC(=O)c4ccccc4Cl)s3)nc2c1 the results were FEN1 inh inactive and VDR inh inactive.
Screening COC(=O)c1c[nH]c(=O)c2ccccc12 returned FEN1 inh inactive, TCR activator inactive, WRN inhibitor inactive, VDR inh inconclusive, PI5P4K alpha inh -56, PLK1 PBD inh 15µM and ADP-Glo interf inactive.
For COc1cc(/C=C2/C(=N)N3C(SC)=NSC3=NC2=O)ccc1OC(=O)c1ccco1 the results were FEN1 inh inactive, TCR activator inactive, WRN inhibitor inactive, VDR inh inconclusive, PI5P4K alpha inh inconclusive and PLK1 PBD inh inconclusive.
For COC(=O)c1c(NC(C)=O)sc(C(=O)Nc2ccccc2)c1C the results were FEN1 inh inactive, TCR activator inactive, WRN inhibitor inactive, VDR inh inactive, PI5P4K alpha inh inconclusive, PLK1 PBD inh inactive and ADP-Glo interf inactive.
`Cc1ccc(S(=O)(=O)N2CCN(C(=O)c3cccc(-n4cccc4)c3)CC2)cc1` gave FEN1 inh inactive, TCR activator inactive, WRN inhibitor inconclusive, VDR inh inactive, PI5P4K alpha inh -52, PLK1 PBD inh inactive and ADP-Glo interf inactive.
`COc1cc(C=C2NC(=O)NC2=O)ccc1O` gave WRN inhibitor inactive, PI5P4K alpha inh inconclusive and PLK1 PBD inh inactive.
`Cc1ccc(CNC(=O)Cn2cc(S(=O)(=O)Cc3ccccc3Cl)c3ccccc32)cc1` gave FEN1 inh inactive and VDR inh inactive.
Screening CCOC(=O)c1c(C)oc2ccc(OCC(=O)C(C)(C)C)cc12 returned FEN1 inh inactive, TCR activator inactive, WRN inhibitor inactive, VDR inh inactive, PI5P4K alpha inh inactive and PLK1 PBD inh inactive.
Screening CC1(CCc2ccccc2)NC(=O)N(CC(=O)Nc2c(F)cccc2F)C1=O (stereo unspecified) returned FEN1 inh inactive, TCR activator inactive, WRN inhibitor inactive, VDR inh inactive, PI5P4K alpha inh inactive and PLK1 PBD inh inactive.
`CN(C)c1ccc(CNC(=O)Cn2ccc3cc(S(=O)(=O)N4CCCCCC4)ccc32)cc1` gave FEN1 inh inactive and VDR inh inactive.
`CC(C)Cc1c(O)nc(SCC(=O)N2CCCCCC2)[nH]c1=O` gave FEN1 inh inactive, TCR activator inactive, WRN inhibitor inactive, VDR inh inactive, PI5P4K alpha inh -50, PLK1 PBD inh inactive and ADP-Glo interf inactive.
`Cn1c(=Nc2ccc(N3CCOCC3)cc2)ccc2ccccc21` gave FEN1 inh inactive, TCR activator inactive, WRN inhibitor inactive, VDR inh inactive, PI5P4K alpha inh inactive and PLK1 PBD inh inactive.
O=C(O)C1Nc2c(Cl)cc(Cl)c(Cl)c2C2C=CCC12 (stereo unspecified) was read as FEN1 inh 35µM, TCR activator inactive, WRN inhibitor 40µM, VDR inh inconclusive, PI5P4K alpha inh -76, PLK1 PBD inh 24µM and ADP-Glo interf inactive.
